# Marburg entry inh = inhibitors of Marburg virus binding or cell entry; Marburg virus pseudotyped entry inhibition, cell reporter; 300,000 compounds, 1.8% hits; Potency, µM (top dose mostly 37.8 µM), without a hit: at the top dose activity change, negative = inhibition, actives largely listed as inhibitors; calls by dose curve; tested in HEK293 cells; note: potency is the fitted concentration of half-maximal effect
# Pf growth 48h = P. falciparum growth inhibition at 48 hours (one generation); P. falciparum luciferase growth in erythrocytes, 48 h; Potency, µM (titrated, usually from 28.7 µM), for inactives: at the highest dose activity change, negative = inhibition, most hits filed as inhibitors; 310,000 compounds, 5.9% hits; note: potency is the fitted concentration of half-maximal effect
#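 Luminescence readout; reporter = integrated firefly luciferase in P. falciparum. RBC culture at 2% hematocrit, 0.1% parasitemia final, 37 C/5% CO2; decreased signal taken as growth inhibition.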
# Lassa entry inh = Lassa virus entry inhibition | Potency, µM (top dose mostly 37.9 µM), for inactives: top-dose activity change, negative = inhibition, actives largely listed as inhibitors | Lassa virus pseudotype entry inhibition, cell reporter | 300,000 compounds, 1.2% hits; calls by dose curve; tested in HEK293 cells; note: potency is the fitted concentration of half-maximal effect; nearly all actives have a fitted effect of over 50% in size
# Pf growth 96h = inhibits malaria parasite growth, 96 h; P. falciparum luciferase reporter growth, 96 h; 320,000 compounds, 6.9% hits; AID 504834; Potency, µM (top dose mostly 28.7 µM), for inactives: top-dose activity change, negative = inhibition, usual class: inhibitors; note: potency is the fitted concentration of half-maximal effect
#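 Parasite growth measured via integrated firefly luciferase reporter in P. falciparum. Infected erythrocytes at 2% hematocrit, 0.05% parasitemia final were treated 96 hours at 37 C under 5% CO2, and luminescence was read.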
# HCMV inh = inhibitors of human cytomegalovirus | activity change, negative = inhibition, % at 57.5 µM | 410,000 compounds, 4.5% hits | HFF cells, HCMV-luciferase reporter, 72 h; active compounds read low; in the data active = activity change below about -60%; inconclusive = no clear call, values can overlap the other calls; inactive = above about -39%
#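 Human foreskin fibroblasts infected with luciferase-reporter HCMV at MOI 1 PFU/cell, compounds at two doses. Luciferase measured 72 h post infection; normalized to buffer-only basal and Salinomycin (10uM) controls.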
# HCV inhibitor = blocks hepatitis C virus. Huh7.5.1 HCVcc-Cre infection, luciferase reporter, 44 h. Potency, µM (top dose mostly 41.8 µM), inactives show at the top dose activity change, negative = inhibition, usual class: inhibitors. 340,000 compounds, 3.4% hits. AID 651820; note: potency is the fitted concentration of half-maximal effect
#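 HCVcc-Cre virus at an moi near 0.5 was added right after compound to cells cultured 4 h from seeding (1,000 cells/well). Luciferase activity was determined 44 h later, 15 min after substrate addition at RT.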
# * hit, by the source's call; ? = inconclusive; · = no result shown; [ ] = dose if it differs, or a comment. The list is not random: actives were taken first. Their share in the collection is about 14%. Unless noted, calls come from the whole dose curve; as a rule, active = well fitted inhibition curve with a large enough effect; inconclusive = small, poorly fitted or top-dose-only effect, or another doubt; inactive = no such curve, though single readings can be large or run the other way. % is set by controls: 0 for no effect and ±100 for the full control effect.
SMILES,Marburg entry inh,Pf growth 48h,Lassa entry inh,Pf growth 96h,HCMV inh,HCV inhibitor
Cc1nnc(SCCn2c(N3CCC(Cc4ccccc4)CC3)nc3c2c(=O)[nH]c(=O)n3C)s1,?,?,?,9.28µM*,·,?
CCOC(=O)C1(CCc2ccccc2)CCN(C2CCSCC2)CC1,10µM*,8.8%,?,-17.4%,-26.7,7.7%
N#CC1=C(Nc2ccccc2)SC=C(c2ccc(Cl)c(Cl)c2)N=C1N1CCOCC1,?,13.1µM*,-21.1%,?,-27.3,?
CCCOc1ccc(F)cc1-c1cc(C(=O)NCc2cccc(Cl)c2)[nH]n1,·,·,·,·,-17.3,·
CCOC(=O)c1c(NC(=O)CN(CC)CC)sc2c1CCN(C(=O)OCC)C2,?,9.28µM*,?,8.28µM*,?,2.82µM*
CCS(=O)(=O)N1CC(=O)N(c2ccc(Cl)cc2C)C(C)(C(=O)NC2CCCCC2)C1 (stereo not drawn),·,·,-1.7%[46.1 µM],·,0.0,·
COc1ccc(CN2CCNC(=O)C2CC(=O)N(C)C2CCOCC2)cc1OC (stereo not drawn),·,·,·,·,30.3,·
COc1ccc(CN2C(=O)C(CC(C)C)Nc3ncnc(N4CCN(c5ccccn5)CC4)c32)cc1 (stereo not drawn),·,?,·,?,19.6,0.3%
CCc1cc(=O)oc2cc(OCC(=O)N(CC)CC)c(Cl)cc12,0.6%,·,·,10.4µM*,-37.6,-9.3%
O=C(Nc1ccc(F)c(Cl)c1)C1CCCN1S(=O)(=O)c1ccc(F)cc1 (stereo not drawn),-11.8%[46.1 µM],·,-0.4%[46.1 µM],·,-6.4,·
COc1cc(NC(=O)CN2C(=O)C(c3ccc(C)cc3)=NC23CCCCCC3)cc(OC)c1,-8.9%[46.1 µM],·,-2.4%[46.1 µM],·,-27.6,·
COC(=O)C(O)(c1ccc2c(c1)CCCN2)C(F)(F)F (stereo not drawn),11.7%,·,18.4%,8.28µM*,0.1,-0.3%
O=C(Nc1ccccc1Cl)c1ccc([N+](=O)[O-])o1,12.6µM*,-29.8%,?,165.6%,-100.5*,?
CC(C)(C)c1ccc(OCC(=O)N2CCN(c3ccccn3)CC2)cc1,·,?,·,?,-94.3*,-15.5%
CCN1C(=O)/C(=C\c2ccncc2)SC1=S,·,-0.3%,·,39.0%,-33.4,6.5%
COc1ccc(NC(=O)CSc2nnc3scc(-c4ccc(Cl)cc4)n23)cc1,23.2%[46.1 µM],·,-20.9%[46.1 µM],·,-19.6,·
C(=N\N1CCN(Cc2ccccc2)CC1)/c1cccnc1,?,32.8%,1.8%,6.57µM*,-33.9,37.5%
CCOc1ccccc1N1CCN(C(=O)c2ccc(Cl)c(S(=O)(=O)N3CCCCC3)c2)CC1,?,11.7µM*,?,5.22µM*,-37.9,10µM*
COc1ccc(NC(=O)CSCC(=O)N2c3ccccc3CCc3ccccc32)cc1,-21.4%,?,-3.5%,?,-23.8,2.4%
CCCN1C(=O)/C(=C\c2ccncc2)SC1=Nc1ccccc1,?,11.7µM*,?,?,?,-18.0%
CC(C)(C)OC(=O)N1CCC(C(=O)Nc2ccc(C(=O)N3CCCCC3)cc2)CC1,·,·,·,·,30.9,24.1%[8.37 µM]
O=C(CCS(=O)(=O)c1ccc(F)cc1)Nc1nc(-c2ccccn2)cs1,·,?,·,?,-106.5*,-1.0%
CC1CCC2C(=O)N(c3cccc(C(=O)Nc4ccccc4Cl)c3)C(=O)C2C1 (stereo not drawn),13.7%,-14.5%,12.7%,11.7µM*,19.0,25.7%
C[C@@H]1C(c2ccccc2)=CC(=O)c2nc3ccccc3cc2[C@@H]1C(=O)N1CCCC1,-10.4%[14.2 µM],·,·,·,·,·
COCCNC(=O)C1(C)CCCN(Cc2ccccc2N(C)C)C1 (stereo not drawn),·,·,·,·,3.9,·
COc1ccccc1N1CCN(C(c2cccs2)C(C)NS(=O)(=O)c2ccccc2)CC1 (stereo not drawn),0.2%,?,·,7.38µM*,-0.8,?
S=c1[nH]c2nc(Cl)c(Cl)nc2[nH]1,·,·,·,·,-17.8,·
CCn1ccnc1CN1CCCC(C(=O)c2ccc3cc(OC)ccc3c2)C1 (stereo not drawn),?,2.94µM*,?,?,-9.1,10µM*
COc1cccc(-c2cc(C(F)(F)F)nc(-n3nc(C)c(Br)c3C)n2)c1,1.7%[46.1 µM],·,4.0%[46.1 µM],·,-13.4,·
O=C(c1cccc(-c2ccc(O)cc2)c1)N1CCN(c2ccc(F)cc2)CC1,1.4%[46.1 µM],?,?,?,-40.0,-4.0%

# Screens: PubChem, National Center for Advancing Translational Sciences (NCATS)
